Results taken from article PMC4336329 (PLoS ONE, 2015).
Among all 310,000 compounds or so, about 14,000 (4.5%) showed an effect of 50% or more. Effects have a minus sign here. For the sample, strong results were picked, then their nearest neighbours and some compounds at random.

biological target: human ether-à-go-go-related gene (hERG) potassium channel (human, UniProt Q12809); test: primary screen, population patch clamp on CHO cells stably expressing hERG; higher = less effect of the substance
Sequence (Q12809 whole entry, looked up): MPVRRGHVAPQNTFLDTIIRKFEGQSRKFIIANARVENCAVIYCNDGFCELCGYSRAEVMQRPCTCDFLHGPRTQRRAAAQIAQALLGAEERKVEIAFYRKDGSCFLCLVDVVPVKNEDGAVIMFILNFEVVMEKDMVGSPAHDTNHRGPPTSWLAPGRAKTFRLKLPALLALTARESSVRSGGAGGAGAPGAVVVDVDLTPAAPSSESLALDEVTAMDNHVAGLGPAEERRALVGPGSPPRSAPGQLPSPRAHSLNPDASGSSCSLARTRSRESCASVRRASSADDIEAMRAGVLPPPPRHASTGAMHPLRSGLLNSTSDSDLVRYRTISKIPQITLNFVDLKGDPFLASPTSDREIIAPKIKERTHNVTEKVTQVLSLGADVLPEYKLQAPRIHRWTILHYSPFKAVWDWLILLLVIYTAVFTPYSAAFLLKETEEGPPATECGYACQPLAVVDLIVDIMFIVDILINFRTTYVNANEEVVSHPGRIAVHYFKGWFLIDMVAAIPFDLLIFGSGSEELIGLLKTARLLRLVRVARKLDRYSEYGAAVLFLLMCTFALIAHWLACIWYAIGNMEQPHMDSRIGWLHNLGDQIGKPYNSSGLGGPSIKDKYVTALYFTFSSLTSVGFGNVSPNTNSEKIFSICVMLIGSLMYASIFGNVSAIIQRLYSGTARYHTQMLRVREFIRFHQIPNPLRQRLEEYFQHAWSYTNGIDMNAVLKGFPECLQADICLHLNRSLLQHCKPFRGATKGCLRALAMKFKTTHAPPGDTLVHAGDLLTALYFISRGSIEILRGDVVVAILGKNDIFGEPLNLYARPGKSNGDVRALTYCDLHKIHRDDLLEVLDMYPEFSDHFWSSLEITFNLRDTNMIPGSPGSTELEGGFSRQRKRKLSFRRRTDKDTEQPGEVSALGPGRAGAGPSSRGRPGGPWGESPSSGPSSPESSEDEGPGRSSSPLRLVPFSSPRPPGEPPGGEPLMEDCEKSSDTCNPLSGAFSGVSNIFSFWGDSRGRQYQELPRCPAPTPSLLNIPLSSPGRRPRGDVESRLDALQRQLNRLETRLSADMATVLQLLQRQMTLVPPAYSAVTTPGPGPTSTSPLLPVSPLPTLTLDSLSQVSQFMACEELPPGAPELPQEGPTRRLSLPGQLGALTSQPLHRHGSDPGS
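Further: peak tail current of the secondary pulse compared with the same well before compound.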

Point of comparison: Cc1cc(N2CCc3ccccc32)n2ncnc2n1, “hERG current change (%, negative = inhibition) at 10uM” value -0.558%. Against it:
- Cc1c(Cl)cccc1NC(=S)N1CCN(Cc2ccccc2)CC1 — lower, -3.12%
- CN(C)C(CNC(=O)c1ccccc1C(F)(F)F)c1ccco1 (centres unmarked) — higher, 7.83%
- CCS(=O)(=O)Nc1cccc(C(=C2CCCCC2)c2cnc[nH]2)c1 — lower, -30.2%
- CCN1CCc2c(C#N)c(N3CCOCC3)nc(N3CCOCC3)c2C1 — higher, 5.21%
- O=C(Nc1ncccn1)C1=C(O)c2ccccc2S(=O)(=O)N1Cc1ccccc1 — higher, 22.8%
- CCOC(=O)/C(C#N)=C/c1cccn1-c1ccc(Cl)cc1 — higher, 2.73%
- C/C(=N\NC(=O)COc1ccccc1F)c1cc2ccccc2o1 — higher, 3.99%
- Cc1cc(C)cc(-c2nnc(SCc3ccc(C(=O)O)cc3)o2)c1 — lower, -74%
- COc1cc(OC)cc(-c2nnc(SCc3ccc(C(=O)O)cc3)o2)c1 — lower, -71.6%
- COc1ccc(-c2nnc(SCc3ccc(C(=O)O)cc3)o2)cc1OC — higher, 13.7%
- COc1cc(OC)cc(-c2nnc(SCc3cccc(C(=O)O)c3)o2)c1 — higher, 8.29%
- O=C(O)c1ccc(CSc2nnc(-c3ccc(Cl)cc3)o2)cc1 — higher, 26.5%
- O=C(O)c1ccc(CSc2nnc(-c3ccco3)o2)cc1 — higher, 2.07%
- CN(C(=O)c1ccnn1C)C1CCCN(Cc2ccccc2F)C1 (centres unmarked) — higher, 15.2%
- CSCCC(NC(=O)c1ccccc1Br)C(=O)N1CCN(C(C)=O)CC1 (centres unmarked) — higher, 8.22%
- O=C(COC(=O)c1ccc(Br)o1)Nc1ccc(Br)cc1 — higher, 19%
- CCCc1cc(C(=O)Nc2sc3c(c2C(=O)OCC)CCCC3)no1 — higher, 6.07%
- O=C(NNc1nc(-c2ccccc2)c2cc(Br)ccc2n1)c1ccc(S(=O)(=O)N2CCCCC2)cc1 — higher, 8.26%
- COc1ccc(-c2cn[nH]c2-c2ccc(OCc3ccc([N+](=O)[O-])cc3)cc2O)cc1 — lower, -9.1%
- C/C(=N\NC(N)=S)C1(C)CCCCC1 — higher, 9.27%
- Cc1cc(N2CCN(Cc3ccc4c(c3)OCO4)CC2)n2ncnc2n1 — higher, 7.64%
- Cc1cc(N2CCN(c3ccc(F)cc3)CC2)n2ncnc2n1 — lower, -57.6%
- Cc1cc(N2CCN(C/C=C/c3ccccc3)CC2)n2ncnc2n1 — lower, -71.5%
- Cc1cc(N2CCN(c3ccccc3)CC2)n2ncnc2n1 — lower, -31.2%
- c1ccc(N2CCN(c3nnnn3-c3ccccc3)CC2)cc1 — lower, -11.2%
- Cc1nc2ncnn2c(C)c1C/C=C/c1ccccc1 — lower, -15.3%
- Cc1cc(N2CCN(c3nc4ccccc4s3)CC2)n2ncnc2n1 — lower, -77.6%
- Cc1cc(C)nc(N2CCN(c3ccc(F)cc3)CC2)n1 — higher, 13.2%
- Cc1cc(N2CCN(C(c3ccccc3)c3ccccc3)CC2)n2ncnc2n1 — lower, -5.7%
- Cc1cc(C)nc(N2CCN(c3nnnn3-c3ccccc3)CC2)n1 — higher, 9.05%
- Cc1cc(N2CCN(c3nnnn3-c3ccccc3)CC2)n2ncnc2n1 — lower, -60.2%
